Test results: the supplement of paper PMC13392028

System: PvIESI-1 RRM domain (Plasmodium vivax PVP01_0939900 aa 896-1203, GST fusion)
Assay: RBNS R-value (6-mer enrichment in protein-bound RNA vs input library) (ratio); higher = stronger binding preference; the methods of the paper give 50 / 100 / 500 nM protein instead
Method in brief: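 A random 40-mer in vitro transcribed RNA library was incubated at room temperature with purified GST-tagged RNA-recognition-motif regions of orthologues from three Plasmodium species, expressed in E. coli. After capture on glutathione magnetic agarose beads and three washes, bound RNA and input were reverse transcribed and sequenced on a MiSeq. The R-value reports each motif's enrichment in bound RNA over input via the Burge lab pipeline. Motifs were 6-mers from one replicate.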

CCUGAU
RBNS R-value (protein concentration: 250 nM): 3.03
RBNS R-value (protein concentration: 500 nM): 3.36
RBNS R-value (protein concentration: 1000 nM): 3.13

GUUGAU
RBNS R-value (protein concentration: 250 nM): 2.7
RBNS R-value (protein concentration: 500 nM): 2.98
RBNS R-value (protein concentration: 1000 nM): 2.73

GAUGCC
RBNS R-value (protein concentration: 250 nM): 1.89
RBNS R-value (protein concentration: 500 nM): 2.11
RBNS R-value (protein concentration: 1000 nM): 2.06

GAUGGC
RBNS R-value (protein concentration: 250 nM): 2.5
RBNS R-value (protein concentration: 500 nM): 2.55
RBNS R-value (protein concentration: 1000 nM): 2.36

GAUGAG
RBNS R-value (protein concentration: 250 nM): 2.33
RBNS R-value (protein concentration: 500 nM): 2.49
RBNS R-value (protein concentration: 1000 nM): 2.4

ACUGAU
RBNS R-value (protein concentration: 250 nM): 2.99
RBNS R-value (protein concentration: 500 nM): 3.2
RBNS R-value (protein concentration: 1000 nM): 3.11

AGUGAU
RBNS R-value (protein concentration: 250 nM): 2.41
RBNS R-value (protein concentration: 500 nM): 2.69
RBNS R-value (protein concentration: 1000 nM): 2.63

CUGAUA
RBNS R-value (protein concentration: 250 nM): 2.42
RBNS R-value (protein concentration: 500 nM): 2.81
RBNS R-value (protein concentration: 1000 nM): 2.81

CAUGAU
RBNS R-value (protein concentration: 250 nM): 3.57
RBNS R-value (protein concentration: 500 nM): 3.87
RBNS R-value (protein concentration: 1000 nM): 3.8

GUGAUG
RBNS R-value (protein concentration: 250 nM): 3.26
RBNS R-value (protein concentration: 500 nM): 3.57
RBNS R-value (protein concentration: 1000 nM): 3.34

GAUUUU
RBNS R-value (protein concentration: 250 nM): 2.5
RBNS R-value (protein concentration: 500 nM): 2.64
RBNS R-value (protein concentration: 1000 nM): 2.47

ACCCGA
RBNS R-value (protein concentration: 250 nM): 1.44
RBNS R-value (protein concentration: 500 nM): 1.74
RBNS R-value (protein concentration: 1000 nM): 1.74

UGAUAU
RBNS R-value (protein concentration: 250 nM): 2.45
RBNS R-value (protein concentration: 500 nM): 2.79
RBNS R-value (protein concentration: 1000 nM): 2.9

GACACC
RBNS R-value (protein concentration: 250 nM): 1.46
RBNS R-value (protein concentration: 500 nM): 1.66
RBNS R-value (protein concentration: 1000 nM): 1.69

CCCGAG
RBNS R-value (protein concentration: 250 nM): 1.41
RBNS R-value (protein concentration: 500 nM): 1.72
RBNS R-value (protein concentration: 1000 nM): 1.72

UGAUGU
RBNS R-value (protein concentration: 250 nM): 4.24
RBNS R-value (protein concentration: 500 nM): 4.51
RBNS R-value (protein concentration: 1000 nM): 4.13

CCUUGA
RBNS R-value (protein concentration: 250 nM): 1.7
RBNS R-value (protein concentration: 500 nM): 1.88
RBNS R-value (protein concentration: 1000 nM): 1.91

GAUGAC
RBNS R-value (protein concentration: 250 nM): 2.47
RBNS R-value (protein concentration: 500 nM): 2.67
RBNS R-value (protein concentration: 1000 nM): 2.51

GCGAUG
RBNS R-value (protein concentration: 250 nM): 1.97
RBNS R-value (protein concentration: 500 nM): 2.19
RBNS R-value (protein concentration: 1000 nM): 2.01

GUGAUA
RBNS R-value (protein concentration: 250 nM): 2.04
RBNS R-value (protein concentration: 500 nM): 2.34
RBNS R-value (protein concentration: 1000 nM): 2.47

UGAUUU
RBNS R-value (protein concentration: 250 nM): 4.88
RBNS R-value (protein concentration: 500 nM): 5
RBNS R-value (protein concentration: 1000 nM): 4.69

CGUGAU
RBNS R-value (protein concentration: 250 nM): 2.33
RBNS R-value (protein concentration: 500 nM): 2.54
RBNS R-value (protein concentration: 1000 nM): 2.51
